Assay results from PubChem BioAssay (NCATS).
Records with an inconclusive call do not appear. Entries that show only a call come without a potency. The source made the active and inactive calls. Calls come from the whole dose curve; as a rule, active = well fitted inhibition curve with a large enough effect; inconclusive = small, poorly fitted or top-dose-only effect; inactive = flat fitted curve, though single readings scatter.

Tests used:
Assay in all cases: qHTS profiling for inhibitors of Plasmodium falciparum proliferation (AID 504749); note: nearly all actives have a fitted effect of over 60% in size
Details in all cases: P. falciparum in erythrocytes, SYBR Green DNA, 72 h; series mostly up to 28.7 µM
CP194 = test system: CP194
Outline: (§1)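 Three-day growth assay of blood-stage parasites in erythrocytes (0.3% parasitemia, 2.5% hematocrit) at 37 C, 5% CO2, quantified by SYBR Green DNA staining after overnight detergent lysis.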

CP201 = test system: CP201
Outline: as §1

CP203 = test system: CP203
Outline: as §1

CP211 = test system: CP211
Outline: as §1

CP215 = test system: CP215
Outline: as §1

CP217 = test system: CP217
Outline: as §1

CP237 = test system: CP237
Outline: as §1

CP238 = test system: CP238
Outline: as §1

CP247 = test system: CP247
Outline: as §1

CP250 = test system: CP250
Outline: as §1

CP252 = test system: CP252
Outline: as §1

CP256 = test system: CP256
Outline: as §1

CP260 = test system: CP260
Outline: as §1

CP262 = test system: CP262
Outline: as §1

CP265 = test system: CP265
Outline: as §1

CP266 = test system: CP266
Outline: as §1

CP268 = test system: CP268
Outline: as §1

CP269 = test system: CP269
Outline: as §1

CP286 = test system: CP286
Outline: as §1

CP291 = test system: CP291
Outline: as §1
Potency is the fitted concentration of half-maximal effect.

SMILES	outcome (CP194)	outcome (CP201)	Potency (CP203)	outcome (CP211)	Potency (CP215)	outcome (CP217)	Potency (CP237)	Potency (CP238)	Potency (CP247)	Potency (CP250)	outcome (CP252)	outcome (CP256)	Potency (CP260)	outcome (CP262)	Potency (CP265)	outcome (CP266)	Potency (CP268)	outcome (CP269)	Potency (CP286)	outcome (CP291)
CCc1nnc(NS(=O)(=O)c2ccc(N)cc2)s1	inactive	inactive	inactive	inactive	inactive	inactive	inactive	inactive	inactive	inactive	inactive	inactive	inactive	inactive	inactive	inactive	inactive	inactive	inactive	inactive
CCCC(O)C(CC)CO (configuration not stated)	inactive	inactive	inactive	inactive	inactive	inactive	inactive	inactive	inactive	inactive	inactive	inactive	inactive	inactive	inactive	inactive	inactive	inactive	inactive	inactive
CN(C(=O)c1c(O)c2ccccc2n(C)c1=O)c1ccccc1	inactive	inactive	inactive	inactive	inactive	inactive	inactive	inactive	inactive	inactive	inactive	inactive	inactive	inactive	inactive	inactive	inactive	inactive	inactive	inactive
O=C(CN1CCNCC1)NC1CCCCC1	inactive	inactive	inactive	inactive	inactive	inactive	inactive	inactive	inactive	inactive	inactive	inactive	inactive	inactive	inactive	inactive	inactive	inactive	inactive	inactive
C[C@@H](N)C(=O)O	inactive	inactive	9.53 µM (active)	inactive	1.69 µM (active)	inactive	inactive	inactive	inactive	inactive	inactive	inactive	inactive	inactive	inactive	inactive	inactive	inactive	inactive	inactive
NCC1CCC(C(=O)Oc2ccc(CCC(=O)O)cc2)CC1 (configuration not stated)	inactive	inactive	inactive	inactive	inactive	inactive	inactive	inactive	inactive	inactive	inactive	inactive	inactive	inactive	inactive	inactive	inactive	inactive	inactive	inactive
CCOC(=O)c1cccnc1	inactive	inactive	inactive	inactive	inactive	inactive	inactive	inactive	inactive	inactive	inactive	inactive	inactive	inactive	inactive	inactive	inactive	inactive	inactive	inactive
COc1ccc(C(=O)NCc2ccc(OCCN(C)C)cc2)cc1OC	inactive	inactive	inactive	inactive	inactive	inactive	inactive	inactive	inactive	inactive	inactive	inactive	inactive	inactive	inactive	inactive	inactive	inactive	inactive	–
Cc1cccc(C(=O)O)c1O	inactive	inactive	inactive	inactive	inactive	inactive	inactive	inactive	inactive	inactive	inactive	inactive	inactive	inactive	inactive	inactive	inactive	inactive	inactive	inactive
CCCCCC(N)=O	inactive	inactive	inactive	inactive	inactive	inactive	inactive	inactive	inactive	inactive	inactive	inactive	inactive	inactive	inactive	inactive	inactive	inactive	inactive	inactive
Nc1ccncc1N	inactive	inactive	inactive	inactive	inactive	inactive	inactive	inactive	inactive	inactive	inactive	inactive	inactive	inactive	inactive	inactive	inactive	inactive	inactive	inactive
CNCc1ccccc1	inactive	inactive	inactive	inactive	inactive	inactive	inactive	inactive	inactive	inactive	inactive	inactive	inactive	inactive	inactive	inactive	inactive	inactive	inactive	inactive
c1ccc2[nH]ccc2c1	inactive	inactive	inactive	inactive	inactive	inactive	inactive	inactive	inactive	inactive	inactive	inactive	inactive	inactive	inactive	inactive	inactive	inactive	inactive	inactive
O=C(O)CCCCC1CCSS1 (configuration not stated)	inactive	inactive	inactive	inactive	inactive	inactive	inactive	inactive	inactive	inactive	inactive	inactive	inactive	inactive	inactive	inactive	inactive	inactive	inactive	inactive
CCN(CC)CCOC(=O)C(c1ccccc1)c1ccccc1	inactive	inactive	inactive	inactive	inactive	inactive	inactive	inactive	inactive	inactive	inactive	inactive	inactive	inactive	inactive	inactive	inactive	inactive	inactive	inactive
CC1CCc2cc(F)cc3c(=O)c(C(=O)O)cn1c23 (configuration not stated)	inactive	inactive	inactive	inactive	inactive	inactive	inactive	inactive	inactive	inactive	inactive	inactive	inactive	inactive	inactive	inactive	inactive	inactive	inactive	–
O=C(O)CNC(=O)c1ccccc1I	inactive	inactive	inactive	inactive	inactive	inactive	inactive	inactive	inactive	inactive	inactive	inactive	inactive	inactive	inactive	inactive	inactive	inactive	inactive	inactive
CC(=O)OCC(COC(C)=O)OC(C)=O	inactive	inactive	inactive	inactive	inactive	inactive	inactive	inactive	inactive	inactive	inactive	inactive	inactive	inactive	inactive	inactive	inactive	inactive	inactive	inactive
Cc1cccc(Nc2ccccc2C(=O)O)c1C	inactive	inactive	inactive	inactive	inactive	inactive	inactive	inactive	inactive	inactive	inactive	inactive	inactive	inactive	inactive	inactive	inactive	inactive	inactive	inactive
O=C(OOC(=O)c1ccccc1)c1ccccc1	inactive	inactive	inactive	inactive	inactive	inactive	inactive	inactive	inactive	inactive	inactive	inactive	inactive	inactive	inactive	inactive	inactive	inactive	inactive	inactive
CC(C)C[C@@H](N)C(=O)O	inactive	inactive	inactive	inactive	inactive	inactive	inactive	inactive	inactive	inactive	inactive	inactive	inactive	inactive	inactive	inactive	inactive	inactive	inactive	inactive
NC(=O)NS(=O)(=O)c1ccc(N)cc1	inactive	inactive	inactive	inactive	inactive	inactive	inactive	inactive	inactive	inactive	inactive	inactive	inactive	inactive	inactive	inactive	inactive	inactive	inactive	inactive
Nc1ncnc2c1ncn2[C@@H]1O[C@H](COP(=O)(O)O)[C@@H](O)[C@H]1O	inactive	inactive	inactive	inactive	inactive	inactive	inactive	inactive	inactive	inactive	inactive	inactive	inactive	inactive	inactive	inactive	inactive	inactive	inactive	inactive
NS(=O)(=O)c1ccc(NC(=O)CCC(=O)O)cc1	inactive	inactive	inactive	inactive	inactive	inactive	inactive	inactive	inactive	inactive	inactive	inactive	inactive	inactive	inactive	inactive	inactive	inactive	inactive	–
CCc1cccc(CC)c1NC(=O)CN(CC(=O)O)CC(=O)O	inactive	inactive	inactive	inactive	inactive	inactive	inactive	inactive	inactive	inactive	inactive	inactive	inactive	inactive	inactive	inactive	inactive	inactive	inactive	inactive
C[N+](C)(C)CC[N+]1(C)Cc2c(Cl)c(Cl)c(Cl)c(Cl)c2C1	inactive	inactive	inactive	inactive	inactive	inactive	inactive	inactive	inactive	inactive	inactive	inactive	inactive	inactive	inactive	inactive	inactive	inactive	inactive	inactive
CCS(=O)(=O)CCn1c([N+](=O)[O-])cnc1C	inactive	inactive	inactive	inactive	inactive	inactive	inactive	inactive	inactive	inactive	inactive	inactive	inactive	inactive	inactive	inactive	inactive	inactive	inactive	inactive
O=C(CCBr)N1CCN(C(=O)CCBr)CC1	inactive	inactive	inactive	inactive	inactive	inactive	inactive	inactive	inactive	inactive	inactive	inactive	inactive	inactive	inactive	inactive	inactive	inactive	inactive	inactive
O=C(O)c1cc(=O)c2ccccc2o1	inactive	inactive	inactive	inactive	inactive	inactive	inactive	inactive	inactive	inactive	inactive	inactive	inactive	inactive	inactive	inactive	inactive	inactive	inactive	inactive
O[C@@H]1CO[C@H]2[C@@H]1OC[C@@H]2O	inactive	inactive	inactive	inactive	inactive	inactive	inactive	inactive	inactive	inactive	inactive	inactive	inactive	inactive	inactive	inactive	inactive	inactive	inactive	inactive
